Measurements from PubChem BioAssay AID463173 (ICCB-Longwood Screening Facility, Harvard Medical School, 2010).
About 4,300 (8.3%) of roughly 52,000 compounds were called active. Shown is part of a subset that was picked to be rich in actives. Values without a mark were called inactive. Rule as the data show it: active = survival mostly below about 52% (no sharp cut-off); inactive = mostly above about 56%.

tested on: DeltatarO mutant; test: S. aureus survival, RN4220 and DeltatarO strains – OD600, teichoic acid synthesis inhibitors, primary screen (AID 463173); settings: S. aureus RN4220 wild type/DeltatarO growth, OD600, 18 h, hits give low values, screened at 18.75 µg/mL (by protocol)

Row | SMILES | survival
1 | Cc1ccc2c(=O)cc(C(=O)Nc3sc4c(c3C(=O)NCc3ccco3)CCCC4)oc2c1C | 80%
2 | CCOc1ccc(Cn2c(=O)sc3ccccc32)cc1 | 85%
3 | O=C(Nc1ccc(Cl)cc1)C(NS(=O)(=O)c1cccs1)c1ccccc1 (centres undefined) | 19% (active)
4 | Cc1ccc(-c2nc(CCNC(=O)C(=O)Nc3ccc(C)c(C)c3)cs2)cc1 | 20% (active)
5 | OCc1nc2ccc(-c3ccc4nc(CO)[nH]c4c3)cc2[nH]1 | 51%
6 | COc1ccc(N2CC(NC(=O)/C=C\c3ccc(OC)c(OC)c3)CC2=O)cc1 (centres undefined) | 55%
7 | COc1cc(Cl)c(NC(=O)c2cc(CN3CCCC3)on2)c(OC)c1 | 94%
8 | COc1ccc(CNC(=O)c2cnn(-c3ccc(F)cc3)c2-n2cccc2)cc1 | 89%
9 | Cc1ccc(-n2c(=O)c3c(cnn3C)n(CC(=O)Nc3cccc(C)c3)c2=O)cc1 | 64%
10 | CCN(CC)c1nc2c(S(=O)(=O)c3cccc(Cl)c3)nnn2c2ccsc12 | 62%
11 | Cc1ccc(S(=O)(=O)c2cn(CC(=O)Nc3ccc4c(c3)OCO4)c3ccc(F)cc3c2=O)cc1 | 69%
12 | CCS(=O)(=O)N1CCc2cc(C(=O)NCc3ccc(C)cc3)ccc21 | 82%
13 | CCN(c1ccc(OC)cc1)S(=O)(=O)c1ccc2[nH]c(=O)ccc2c1 | 79%
14 | CC(=O)Nc1ccc(NC(=O)CSc2nc3ccccc3nc2N2CCCCC2)cc1 | 57%
15 | O=C(NCc1ccccc1Br)C1CCCN(C(=O)N2CCOc3ccccc32)C1 (centres undefined) | 73%
16 | Cc1ccc2nc(-c3ccc(N4CCOCC4)cc3)c(Nc3ccccc3C)n2c1 | 71%
17 | COc1ccc(NC(=O)C2Cc3ccccc3N2C(=O)c2ccccc2)c(OC)c1 (centres undefined) | 80%
18 | O=C(NCc1ccc(Cl)cc1)c1ccc2oc(=O)n(Cc3ccccc3)c2c1 | 109%
19 | Cc1ccc(NC(=O)CSc2nc3ccccc3n2CC(=O)N2CCC(C)CC2)cc1C | 17% (active)
20 | COc1ccc(OC)c(CCNC(=O)c2cnn(-c3ccccc3)c2C2CCN(C(=O)OC(C)(C)C)CC2)c1 | 73%
21 | CC1CC(C(F)F)n2nc(C(=O)Nc3sc4c(c3C#N)CCC(C(C)(C)C)C4)nc2N1 (centres undefined) | 103%
22 | COc1ccc(CNC(=O)c2ccc3c(c2)CCN3S(=O)(=O)c2ccc(Cl)cc2)cc1 | 62%
23 | CC(C)c1ccc(OCC(=O)NC(Cc2c[nH]c3ccccc23)C(=O)O)cc1 (centres undefined) | 42% (active)
24 | COC(=O)c1nc2n(n1)C(c1cc(OC)ccc1OC)C(C(=O)Nc1ccc(C)cc1C)=C(C)N2 (centres undefined) | 79%
